Rows were chosen to be rich in hits. Some 21% of all compounds tested hit in one or more screens of this group.
Pf growth 48h: inhibits P. falciparum growth in the first generation, 48 h. P. falciparum luciferase growth in erythrocytes, 48 h. Potency, µM (top dose mostly 28.7 µM), for inactives: top-dose activity change, negative = inhibition, actives largely listed as inhibitors. hit rate 5.9% among 310,000; also: potency is read from the fitted curve at half-maximal effect; % is scaled to controls: 0 for no effect and ±100 for the full control effect
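First compound was added to culture medium, then infected red cells at 0.1% parasitemia and 2% hematocrit (final). After incubation at 37 C under 5% CO2, luciferase detection reagent was dispensed and light output recorded.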
SARS PLP yeast: SARS-CoV PLP inhibition in yeast | S. cerevisiae expressing SARS-CoV PLpro, growth rescue | hit rate 0.19% among 330,000 | Potency, µM (titrated, usually from 32.9 µM), for the others: at the highest dose activity, positive = growth rescue, usual class: activators; calls by dose curve; also: potency is read from the fitted curve at half-maximal effect; 0% is about no effect; nearly all actives have a fitted effect of over 55% in size
Pf growth 96h: inhibits malaria parasite growth, 96 h. P. falciparum luciferase reporter growth, 96 h. Potency, µM (doses to about 28.7 µM), for the others: top-dose activity change, negative = inhibition, actives largely listed as inhibitors. hit rate 6.9% among 320,000; also: potency is read from the fitted curve at half-maximal effect; % is scaled to controls: 0 for no effect and ±100 for the full control effect
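96 h incubation, 37 C, 5% CO2, of luciferase-reporter P. falciparum-infected RBCs (2% hematocrit, 0.05% parasitemia final) with test compounds; endpoint luminescence.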
Shiga toxin inh: Shiga toxin inhibition; hit rate 9.2% among 290,000; inhibition, % at 38.7 µM; AID 2315; Vero cells, Shiga toxin protein synthesis inhibition reporter; in the data active = inhibition mostly above about 28%, no sharp cut-off; inactive = mostly below about 43%; also: 0% is about no effect
NS1 function inh: influenza NS1 inhibition. Potency, µM (highest dose often 46.1 µM), for inactives: at the highest dose activity, positive = more growth. hit rate 0.4% among 270,000. AID 2326; calls by dose curve; also: potency is read from the fitted curve at half-maximal effect; actives are rising curves; nearly all actives have a fitted effect of over 50% in size
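Recovery from NS1-induced slow growth read by OD600 in budding yeast switched to galactose assay medium (pH 6.0, -URA) at 1:100 dilution. Compound 23 nl per well; the matching strain lacking NS1 serves as control.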
CHX counter: counter-screen hit for Shiga toxin inhibitors, cycloheximide; cell reporter, cycloheximide protein synthesis inhibition counterscreen; max response, %; hit rate 12% among 300,000; AID 2314; in the data active = max response mostly above about 13%, no sharp cut-off; inactive = mostly below about 14%; also: read at 38.3 µM for the half of the compounds with a filed dose; 0% is about no effect
Starred values were filed as active, the others as inactive; ? = inconclusive; . = no result given; [ ] = dose if it differs, or a comment. Unless noted, calls follow the shape of the dose curve; as a rule, active = well fitted inhibition curve with a large enough effect; inconclusive = small, poorly fitted or top-dose-only effect, or another doubt; inactive = no such curve, though single readings can be large or run the other way.

SMILES | Pf growth 48h | SARS PLP yeast | Pf growth 96h | Shiga toxin inh | NS1 function inh | CHX counter
CCC(C)(C)NC(=O)CN(C(=O)C(=O)Nc1ccc2c(c1)OCCO2)C1CC1 | 18% | -11% | 13% | 14 | 10% | 12*
Cc1cc(Cl)nc2ccc(Cc3ccc4nc(Cl)cc(C)c4c3)cc12 | 2.6µM* | 0% | ? | -8 | 0% | 6
CN(/N=C/c1cccnc1)c1cnc2ccccc2n1 | 295% | -6% | -8% | 64* | . | 47*
NC(=O)CN1CCN(c2nc(-c3ccc(F)cc3)cs2)CC1 | 43% | -9% | 110% | 16 | 7% | 2
COc1ccc2nc(SCC(=O)Nc3nccs3)[nH]c2c1 | 14% | -1% | 173% | 43* | -2% | 20*
CCN(CC)S(=O)(=O)c1ccc(C)c(N=C=S)c1 | 6% | -1% | -1% | 12 | . | -2
CCC(C(=O)N1CCCCCC1)n1nc(C)n2c(cc3occc32)c1=O (centres undefined) | 14% | 10% | 1% | -9 | 24% | 5
CN(C)c1nc(N/N=C/c2ccccc2O)nc(Nc2ccc(F)cc2)n1 | 3.7µM* | -22% | 2% | 15 | . | 8
Cc1ccc(NC(=O)c2c(C)nc3ccccn23)cc1C | 385% | -3% | 256% | 57* | . | 41*
CCN(C(=O)COC(=O)CNS(=O)(=O)c1ccccc1)c1ccccc1 | 0% | 7% | 27% | 28 | . | -1
Cc1cccc(-n2cnc3cc([N+](=O)[O-])ccc32)c1 | 17% | -26% | 3% | 14 | -4% | 12*
COc1cccc(C(=O)CSc2nnc(CNc3nc(-c4ccccc4)cs3)n2C)c1 | ? | -6% | 20% | -6 | ? | 1
CCc1ccc(CN(C)CC(=O)Nc2ccc(S(=O)(=O)N3CCOCC3)cc2)cc1 | 10µM* | 0%[6.58 µM] | ? | . | . | .
CCOC(=O)/C(=N\Nc1ccc(Br)cc1)N1CC(C)OC(C)C1 (centres undefined) | ? | -13% | 3% | -5 | -129% | -4
O=C(/C=C/c1ccccc1)NC(=S)Nc1ccc(N2CCOCC2)cc1 | 5% | 13% | -15% | 10 | 9% | -2
CCOc1cccc2sc(NN)nc12 | ? | -4% | ? | -13 | . | 1
Cc1cccc(/C=N/n2c(-c3ccccn3)n[nH]c2=S)c1 | 17% | 7% | -19% | 47* | 10% | 35*
CCN(CC)C(=O)c1cc2sc3ccccc3c2s1 | 129% | -29% | -20% | 106* | -135% | 71*
Nc1ccc2oc(=O)c(-c3ccccc3)cc2c1 | . | -8% | 53% | 56* | 2% | 36*
O=C(NCC(c1ccco1)N1CCOCC1)c1c(F)cccc1F (centres undefined) | 5% | -1% | 14% | . | . | .
O=C(Oc1c(CN2CCOCC2)cc(Cl)c2cccnc12)c1ccccc1Br | 1.9µM* | 0% | 10µM* | 6 | -6% | 2
CCN1CCC2(CC1)Oc1c(OC)cccc1C1CC(c3cccnc3)=NN12 (centres undefined) | 30% | 0% | 42% | 55* | -3% | 44*
COc1ccc2cc(C(=O)C3CCCN(Cc4ccccn4)C3)ccc2c1 (centres undefined) | 9.3µM* | -1% | -21% | -1 | 1% | 11
Cc1nc2c(-c3ccccc3)c[nH]n2c(=O)c1Cc1ccccc1 | 105% | -5% | 60% | 121* | . | 62*
CCOc1ccc(/C=N/OC(C)C(=O)NCc2ccc3c(c2)OCO3)cc1 (centres undefined) | 5% | 4% | -19% | -2 | 2% | -4
SMILES | Pf growth 48h | SARS PLP yeast | Pf growth 96h | Shiga toxin inh | NS1 function inh | CHX counter
Cc1ccc(S(=O)(=O)N2CCOCC2)cc1NC(=O)CSc1nc(N)cc(N)n1 | 1% | -4% | -11% | . | . | .
Cc1cc(C(=O)NNC(=O)Nc2ccc(Cl)cc2)no1 | 3% | 3% | 4% | 17 | 0% | 0
CCOC(=O)CSc1nc2cccnc2n1C | 7% | 1% | ? | 9 | -6% | 14
Cc1cc(N)ccc1-c1cc2ccccc2oc1=O | 35% | 0% | ? | . | 3% | 17*
COc1cc([N+](=O)[O-])ccc1NC(=O)CSc1nncn1-c1cccnc1 | -10% | 6% | 15% | -9 | 4% | -5
c1ccc(-c2cnn3nnnc3n2)cc1 | 7% | 1% | 5% | 16 | 1% | 1
O=C(CCc1nc2ccccc2s1)c1ccccc1 | 62% | -1% | ? | 4 | -6% | 37*
Cc1cc(C(=O)N/N=C/c2cc(Br)cc(Br)c2OC(=O)c2ccccc2)n[nH]1 | ? | 0% | 21% | -7 | ? | -5
CSc1ccc(CNCC(O)c2ccccc2)cc1 (centres undefined) | ? | 1% | 46% | 16 | -3% | 22*
COc1ccccc1NC(=O)N1CCN(C(=O)Nc2ccccc2OC)CC1 | -14% | -1% | 32% | -3 | -2% | -2
Cc1cccc(OCC(=O)Nc2ccc3c(C)cc(=O)oc3c2)c1 | 35% | -2% | 38% | -3 | 9% | 5
Cc1ccc(-c2[nH]c3ccccc3c2SCCNC(=O)c2cc3ccccc3oc2=O)cc1 | ? | 2% | 5.9µM* | -20 | ? | -2
Cc1ccc(NC(=S)Nc2ccc3nc(-c4ccccn4)c(-c4ccccn4)nc3c2)cc1C | -2% | ? | -2% | 40 | 25% | 16*
Cc1cccc(C)c1OCc1cc(C(=O)N2CCN(c3ccc(F)cc3)CC2)no1 | 40% | -3% | ? | 109* | 0% | 52*
COc1ccc(N(CC(=O)Nc2ccc(S(=O)(=O)N3CCOCC3)cc2)S(=O)(=O)c2ccc(F)cc2)cc1 | 13µM* | -1% | -1% | 3 | 18% | -2
CC(=O)Nc1ccc(S(=O)(=O)N2CCc3c(Cl)cccc3C2)cc1 | . | ? | 15µM* | -9 | -9% | -4
COc1ccc(-c2nnc(SCC(=O)NCc3ccco3)o2)cc1 | 47% | 0% | 25% | 92* | -10% | 22*
CC(C)OC(=O)CSc1nnc(CNc2nc(-c3ccccc3)cs2)n1C | 2.3µM* | 3% | 88% | 8 | -1% | 12
COc1cccc([C@@H]2CC=C(C(=O)O)[C@H](c3ccc(Br)cc3)N2S(=O)(=O)c2ccc(C)cc2)c1 | . | 1% | . | . | . | .
COCCN(C(=O)COC(=O)C1CC1)c1c(N)n(Cc2ccccc2)c(=O)[nH]c1=O | -10% | 4% | 59% | . | . | .
CCOC(=O)C(NC(C)=O)C(OC(C)=O)c1cccc(N(CCCl)CCCl)c1 (centres undefined) | ? | 18% | 10µM* | 19 | 7% | 5
COc1ccccc1CCC(=O)NNC(=O)c1ccc(Br)cc1 | 12% | 6% | 29% | 7 | 1% | 12
O=C1CSC(c2ccc(Cl)cc2)N1Nc1nc(N2CCOCC2)nc(N2CCOCC2)n1 (centres undefined) | ? | 0% | 20% | -10 | 4% | -1
CCc1ccccc1NC(=O)CN(C1CCCCC1)S(C)(=O)=O | 15% | 2% | -27% | . | 23% | 18
N#Cc1cc(C(=O)c2cc(F)ccc2O)cn(Cc2ccccc2)c1=O | ? | -1% | ? | -20 | . | -6
CC(C)n1c(/N=C/c2c[nH]c3ccccc23)nc2ccccc21 | -29% | -3% | -6% | 45 | -4% | 20*
